# Shown are actives, neighbours in structure and some others; about 1.9% of the full set was active somewhere.
# S1P4 ag: activates the human S1P4 receptor; activation, % at 4.98 µM; AID 1509; 220,000 compounds, 0.35% hits; O95977; S1P4-expressing cell line, agonist reporter assay; in the data active = activation above about 11%
# EP2 modulator: EP2 receptor (human) modulation; P43116; induction, % at 25 µM; 260,000 compounds, 0.83% hits; EP2-expressing cells, cAMP HTRF FRET, PGE2 co-stimulation;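 active = compounds whose cAMP rise, as percent of the full-agonist control response, exceeds 60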;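 also: rat C6 glioma line stably carrying human EP2 under a CMV promoter; the protocol text gives 20 µM as final concentration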
# PGE2 EP2 inh: inhibitors of human EP2 prostaglandin E2 receptor; C6 glioma cells expressing human EP2, cAMP TR-FRET; cells stimulated with saturating PGE2; inhibition, % at 25 µM; 260,000 compounds, 0.52% hits; AID 1422;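 active = percent inhibition above 40 after rounding to a whole number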;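 also: rat C6 glioma host cells with rolipram phosphodiesterase inhibitor present; the protocol text gives 20 µM as final concentration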
# S1P4 antagonist: human S1P4 receptor antagonism; S1P4-expressing cells, antagonist mode, reporter read-out; inhibition, % at 4.98 µM; 220,000 compounds, 0.26% hits; in the data active = inhibition above about 29%
# S1P3 antag: S1P3 (human) receptor antagonism. Q99500. CHO S1P3 NFAT-BLA reporter, FRET fluorescence, antagonist mode. inhibition, % at 4.98 µM. 170,000 compounds, 0.27% hits. AID 485;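 active = inhibition above the plate cutoff, the mean inhibition of test wells on that plate plus 3 SD, cut at about 28% in these data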;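 also: cells challenged with S1P at its EC80 of 0.8 µM; blue over green emission ratio from cleaved BLA substrate after 4 h stimulation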
# Target sequence (Q99500 whole entry, looked up): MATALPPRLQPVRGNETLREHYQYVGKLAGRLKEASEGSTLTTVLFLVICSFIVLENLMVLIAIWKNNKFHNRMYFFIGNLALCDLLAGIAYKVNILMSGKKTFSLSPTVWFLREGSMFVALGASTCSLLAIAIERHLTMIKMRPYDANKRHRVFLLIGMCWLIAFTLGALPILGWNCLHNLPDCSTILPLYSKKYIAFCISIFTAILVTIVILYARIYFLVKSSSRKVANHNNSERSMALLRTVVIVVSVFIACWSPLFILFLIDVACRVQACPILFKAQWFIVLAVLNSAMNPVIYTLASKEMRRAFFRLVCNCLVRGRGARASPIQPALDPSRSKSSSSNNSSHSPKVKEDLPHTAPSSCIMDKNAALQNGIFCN
# EP2 confirm: EP2 receptor cAMP induction, counter-screens negative. shares compounds with EP2 modulator. C6 glioma EP2 cells, cAMP HTRF induction; plus low (about EC15) PGE2 agonist. calls only at 20 µM (by protocol). 1,300 compounds, 47% hits. AID 1080;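 active = cAMP induction above 50% in the main assay while under 30% in all four parallel counter assays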;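 also: rat C6 glioma cells stably expressing human EP2 receptor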
# S1P4 agonist cf: human S1P4 agonism, confirmation | S1P4 agonist cell-based reporter assay | shares compounds with S1P4 ag | 740 compounds, 7% hits | activation, % at 4.98 µM; in the data active = activation above about 12%
# S1P1 ag: counter-screen for S1P4 agonists: agonists of human S1P1. shares compounds with S1P4 ag. S1P1 agonist cell-based assay, activation. activation, % at 4.98 µM. 740 compounds, 4% hits. AID 1563; in the data active = activation above about 21%
# Hits are given with their value; - = inactive; . = not tested or not shown; + = active, no number.
SMILES,S1P4 ag,EP2 modulator,PGE2 EP2 inh,S1P4 antagonist,S1P3 antag,EP2 confirm,others
Cc1cccc[n+]1CC(=O)/C=C1\N(C)c2ccccc2C1(C)C,21,-,-,-,-,.,S1P4 agonist cf=-;S1P1 ag=-
O=C(COC(=O)c1ccccn1)NCc1ccccc1Cl,27,-,-,-,-,.,S1P4 agonist cf=-;S1P1 ag=-
Cc1cc2c(cc1C)C(O)CC1(CCN(CC(O)c3ccc(Cl)cc3)CC1)O2 (centres undefined),.,-,-,.,.,.,
C[N+]12CCCCC1C(CCCO)CCC2 (centres undefined),.,-,-,.,.,.,
CCCC(c1nnnn1C1CCCCC1)N(Cc1ccccc1)Cc1cc2cccc(C)c2[nH]c1=O (centres undefined),.,-,-,.,.,.,
CCn1c(SCC(=O)Nc2nc(C)cs2)nnc1C(C)Oc1ccccc1 (centres undefined),.,-,-,.,.,.,
COc1ccccc1-c1nnc(SCC(=O)N2CCCCC2)n1Cc1ccco1,.,-,-,.,.,.,
O=C(O)c1ccc(N2C(=O)/C(=C/C=C/c3ccccc3)SC2=S)cc1,15,80,-,-,-,+,S1P4 agonist cf=-;S1P1 ag=-
Cc1ccc(C)c(N=C2CCCN2Cc2ccccc2)c1C#N,-,78,-,-,.,+,
COc1ccc(CN(C)CC(=O)Nc2ccccc2-c2ccccc2)c(OC)c1,-,-,-,-,-,.,
Cc1nn(CC(=O)NC(C)(C)C)c(=O)c2cc3sccc3n12,.,-,.,.,.,.,
CCN(CC)C(=S)NC(=O)Cc1ccccc1,-,-,-,-,-,.,
Cc1ccccc1NC(=O)/C(=C/c1ccccc1)c1ccccc1,-,67,-,-,.,+,
CCNc1nc(NCC)nc(SCCOc2ccc(C)cc2)n1,-,82,-,-,-,+,
COc1cc(/C=N/N(C)C)cc(Br)c1O,39,-,-,-,-,.,S1P4 agonist cf=-;S1P1 ag=-
O=C(NNc1ccc([N+](=O)[O-])cc1)C1C2CCCCC21 (centres undefined),-,-,-,-,-,.,
CC(C)(C)c1ccc(S(=O)(=O)Nc2ccccn2)cc1,-,-,-,-,-,.,
CNC(=O)c1cccnc1Nc1cccc(C(F)(F)F)c1,33,-,-,-,-,.,S1P4 agonist cf=-;S1P1 ag=-
CCOC(=O)Cc1cc(-c2ccccc2)nc2ccc3ccccc3c12,-,-,.,-,.,.,
Cc1onc(-c2ccccc2Cl)c1C(=O)OCN1C(=O)c2ccccc2C1=O,-,-,-,-,-,.,
CCC1(C)Cc2c(C#N)c(N)sc(=S)c2CO1 (centres undefined),-,-,-,-,.,.,
CCc1nn(CC(=O)NC(C)(C)C)c(=O)c2cc3sccc3n12,.,-,.,.,.,.,
Cc1ccccc1-n1c(=O)[nH]c(=O)c2c(N)c(C(=O)c3ccc(Cl)cc3)sc21,83,66,-,-,-,-,S1P4 agonist cf=-;S1P1 ag=-
O=C(CN1CCCC1)Nc1ccccc1C(=O)c1ccccc1,-,-,-,-,-,.,
CC(C)CCn1c(-c2nonc2N)nc2ccccc21,-,70,-,-,.,-,
SMILES,S1P4 ag,EP2 modulator,PGE2 EP2 inh,S1P4 antagonist,S1P3 antag,EP2 confirm,others
O=C(CSc1nc2ccccc2c(=O)n1Cc1ccco1)NCc1ccco1,-,-,-,-,-,.,
Cc1cccc(C(C)C)c1NC(=O)CN1C(=O)c2ccccc2S1(=O)=O,.,-,-,.,.,.,
COC(=O)c1c(NC(=S)NN2CCOCC2)sc2c1CCCC2,-,-,-,-,-,-,
c1ccc(-c2noc(CN3CCN(c4ccccc4)CC3)n2)cc1,-,-,-,-,-,.,
Cn1c(CNc2ccc(F)cc2)nnc1SCC(=O)NNC(=O)Cc1ccccc1,16,-,-,-,-,-,S1P4 agonist cf=-;S1P1 ag=-
CCOC(=O)c1c(NC(=O)c2ccc(Br)o2)sc(C)c1CC,-,74,-,-,-,+,
N#Cc1c(-c2ccco2)nc(SCC(=O)Nc2cccc(Cl)c2)[nH]c1=O,-,64,-,-,-,-,
COC(=O)c1ccc(NC(=O)c2ccccc2)o1,25,-,-,-,.,.,S1P4 agonist cf=-;S1P1 ag=-
COC(=O)c1c(NC(=O)c2ccc(OC)cc2)sc(C(=O)N2CCCCC2)c1C,.,-,-,.,.,.,
CN=c1scc(C)n1/N=C/c1cc(Br)c(O)c(OC)c1,-,-,-,-,-,.,
